G9a block: G9a (human) methyltransferase inhibition; Potency, µM (doses to about 102 µM), without a hit: at the top dose activity, negative = inhibition, hits mostly inhibitors; 350,000 compounds, 8.8% hits; Q96KQ7; G9a H3K9 monomethylation, AlphaScreen, 2 h; further: potency means the concentration at half of the fitted maximal effect; on the % scale 0 is the no-effect control and ±100 the full control effect; nearly all actives have a fitted effect of over 75% in size
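Methyltransferase reactions run at room temperature for 2 h (20 nM enzyme, 500 nM biotin-H3K9 peptide, 20 uM SAM) after a 15 min compound preincubation; product detected by AlphaScreen beads and anti-H3K9me1 antibody.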
JMJD2A Tudor inh: inhibitors of human JMJD2A Tudor domain; AlphaScreen JMJD2A-Tudor / H3K4me3 peptide binding; Potency, µM (highest dose often 114 µM), without a hit: top-dose activity change, negative = inhibition, most hits filed as inhibitors; 390,000 compounds, 4.4% hits; AID 504339; O75164; further: potency means the concentration at half of the fitted maximal effect; on the % scale 0 is the no-effect control and ±100 the full control effect; nearly all actives have a fitted effect of over 50% in size
BAZ2B inh: blocks human BAZ2B | Q9UIF8 | Potency, µM (series often up to 114 µM), without a hit: at the top dose activity change, negative = inhibition, hits mostly inhibitors | AlphaScreen BAZ2B-H3K14Ac peptide displacement | 360,000 compounds, 4.4% hits; further: potency means the concentration at half of the fitted maximal effect; on the % scale 0 is the no-effect control and ±100 the full control effect; nearly all actives have a fitted effect of over 60% in size
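Multi-concentration screen (max 110 uM) measuring displacement of acetylated histone H3 peptide from BAZ2B by AlphaScreen, using 50 nM protein, 50 nM peptide and 10 ug/mL streptavidin donor plus Ni-chelate acceptor beads.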
HP1b binding inh: blocks HP1-beta chromodomain binding to methylated histone tails. AlphaScreen HP1-beta / biotin-H3K9me3 peptide binding. Potency, µM (highest dose often 114 µM), for inactives: at the top dose activity change, negative = inhibition, actives largely listed as inhibitors. P83916. 390,000 compounds, 0.56% hits; further: potency means the concentration at half of the fitted maximal effect; nearly all actives have a fitted effect of over 70% in size
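Compound inhibition of the preformed complex between 50 nM HP1-beta and 50 nM biotinylated H3K9me3 peptide was read by AlphaScreen. Buffer was PBS pH 7.4 with 0.01% Tween-20. Incubations ran 30 min at room temperature, with 10 ug/mL donor/acceptor beads.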
L3MBTL1 inh: blocks human L3MBTL1 | Q9Y468 | AlphaScreen L3MBTL1–H3K9me1 peptide binding | Potency, µM (titrated, usually from 57.1 µM), for inactives: at the highest dose activity, negative = inhibition, usual class: inhibitors | 230,000 compounds, 0.66% hits | AID 485360; further: potency means the concentration at half of the fitted maximal effect; on the % scale 0 is the no-effect control and ±100 the full control effect; nearly all actives have a fitted effect of over 60% in size
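First, the protein-peptide complex forms for 30 min at room temperature (L3MBTL1 50 nM, biotinylated H3K9me1 peptide 75 nM). Next, compounds are pin-transferred and incubated 30 min. Finally, AlphaScreen beads are added and read after 30 min.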
GLS inhibitor: glutaminase GLS (human) inhibition. O94925. GLS enzymatic activity, qHTS titration. Potency, µM (series often up to 45.5 µM), without a hit: at the top dose activity change, negative = inhibition, most hits filed as inhibitors. 410,000 compounds, 0.21% hits. AID 624170; further: potency means the concentration at half of the fitted maximal effect; on the % scale 0 is the no-effect control and ±100 the full control effect
Target sequence (O94925 whole entry, looked up): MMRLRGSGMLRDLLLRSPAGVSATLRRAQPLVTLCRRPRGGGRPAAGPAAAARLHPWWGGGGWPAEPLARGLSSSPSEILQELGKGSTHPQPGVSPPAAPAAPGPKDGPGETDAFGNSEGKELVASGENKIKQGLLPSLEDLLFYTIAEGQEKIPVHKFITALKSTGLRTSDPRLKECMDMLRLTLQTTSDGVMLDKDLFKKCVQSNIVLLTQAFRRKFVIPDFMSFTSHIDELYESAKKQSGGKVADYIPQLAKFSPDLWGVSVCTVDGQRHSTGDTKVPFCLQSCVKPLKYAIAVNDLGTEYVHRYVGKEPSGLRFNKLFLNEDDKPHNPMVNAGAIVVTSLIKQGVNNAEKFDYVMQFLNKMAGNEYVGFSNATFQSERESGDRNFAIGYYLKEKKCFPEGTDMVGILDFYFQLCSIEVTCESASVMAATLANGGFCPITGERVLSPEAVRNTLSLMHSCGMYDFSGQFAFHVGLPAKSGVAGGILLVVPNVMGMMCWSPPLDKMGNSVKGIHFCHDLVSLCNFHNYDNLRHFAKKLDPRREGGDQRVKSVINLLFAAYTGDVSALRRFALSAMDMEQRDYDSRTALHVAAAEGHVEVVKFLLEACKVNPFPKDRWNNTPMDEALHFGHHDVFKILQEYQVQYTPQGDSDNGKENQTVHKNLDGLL
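Glutamate formation by hKGA was monitored fluorometrically using coupled glutamate oxidase, HRP and Amplex Red. Substrate was added as 1 mM L-glutamine solution; incubation was 30 min at RT after an initial read.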
GLS confirm: glutaminase (human) inhibition, hit confirmation; shares compounds with GLS inhibitor; biochemical glutaminase enzyme inhibition assay; Potency, µM (series often up to 46.1 µM), without a hit: at the top dose activity change, negative = inhibition, usual class: inhibitors; 35 tested, under 10 active; AID 624261; calls by dose curve
HRP GOx counter: counter-screen for glutaminase inhibitors: HRP coupled enzyme inhibition. shares compounds with GLS inhibitor. HRP/glutamate oxidase coupled Amplex Red fluorescence counterscreen. activity change, negative = inhibition, % at 46.1 µM. 35 tested, under 10 active. AID 624262
GLS HEK tox: counter-screen for glutaminase inhibitors: HEK-293 cytotoxicity | shares compounds with GLS inhibitor | HEK-293 viability, CellTiter-Glo luminescence, 24 h | activity change, negative = cytotoxicity, % at 46.1 µM | 35 tested, under 10 active | AID 624264
Numbers without * were called inactive; ? = inconclusive; nt = no result given; [ ] = remark or other dose. This is a sample that favours compounds with a hit; in the whole collection about 10% have one here. Unless noted, the call rests on the fitted dose curve; in most records, active means well fitted curve in the direction sought with a large enough effect; inconclusive means small, poorly fitted or top-dose-only effect, or another doubt; inactive means no such curve, though single readings can be large; an effect the other way counts as inactive or inconclusive.

SMILES | G9a block | JMJD2A Tudor inh | BAZ2B inh | HP1b binding inh | L3MBTL1 inh | GLS inhibitor | GLS confirm | HRP GOx counter | GLS HEK tox
Cc1cccc(NC(=O)CSc2nc3n[nH]c(C)c3c(=N)n2-c2cccc(Cl)c2)c1 | 3%[59 µM] | -6% | 4% | 37% | nt | 4% | nt | nt | nt
Cc1ccc(S(=O)(=O)Nc2cc(Cl)c(O)c3ncccc23)cc1 | 7.9µM* | 22µM* | 8.9µM* | 79µM* | nt | 7.1µM* | ? | -6 | ?
Cc1oc2c(cc(NS(=O)(=O)c3ccc(Cl)cc3)c3ccccc32)c1C(=O)O | -9%[0.501 µM] | ? | -36% | -11% | nt | 16µM* | ? | 6 | 8
Cc1ccc(S(=O)(=O)Nc2ccc(O)c3ccccc23)c(C)c1 | 22µM* | 45µM* | 45µM* | 50µM* | nt | 7.9µM* | ? | -9 | -21
COc1ccc(OC)c(S(=O)(=O)Nc2cccc3ccc(O)cc23)c1 | nt | -28% | nt | 3% | nt | 6.3µM* | 1% | ? | 6
COc1ccc(CC(=O)OCC(=O)c2c(N)n(C)c(=O)n(C)c2=O)cc1OC | 45%[2.33 µM] | -15% | 48% | 27% | 39% | 0% | nt | nt | nt
COc1cccc(CNC(=O)CSc2cc(C)[nH]c(=O)n2)c1 | -3%[59 µM] | -12% | -4% | 9% | nt | -18% | nt | nt | nt
CN1C(=O)c2cccc3c(S(=O)(=O)Nc4ccc(O)c(C(=O)O)c4)ccc1c23 | ? | -19% | -10% | -10% | nt | ? | ? | ? | 9
COc1ccc(CCNC(=O)Cc2c(C)c3c(cc(C)c4c(C)coc43)oc2=O)cc1OC | -3%[59 µM] | -14% | -10% | 22% | nt | -1% | nt | nt | nt
O=C(Nc1cc2c(cc1C(=O)c1ccccc1Cl)OCCO2)c1ccccc1 | 41%[59 µM] | -25% | 7% | 7% | nt | -2% | nt | nt | nt
COc1ccc(NS(=O)(=O)c2cc(NC(=O)[C@H](C)NC(N)=O)ccc2N2CCCC2)cc1 | nt | -32% | nt | 10% | -8% | 16µM* | 8% | ? | 5
Cc1ccccc1N1CC(c2nc3ccccc3n2Cc2ccc(Br)cc2)CC1=O (configuration not stated) | ? | -6% | -30% | 42% | nt | 5% | nt | nt | nt
O=C(O)c1ccccc1NS(=O)(=O)c1cccc(NS(=O)(=O)c2cc(Br)ccc2Br)c1 | nt | -17% | nt | 27% | -1% | ? | ? | -4 | -6
Cc1cccc(C(=O)Nc2nnc(SCc3cc(=O)n4cccc(C)c4n3)s2)c1 | -6%[59 µM] | -30% | -2% | 14%[57 µM] | nt | 1% | nt | nt | nt
Cc1ccc(CNC(=O)c2nn(C)c(C)c2[N+](=O)[O-])cc1 | 2% | 0% | -2% | 24% | 5% | -10% | nt | nt | nt

Bioassay records from PubChem BioAssay.
